Assay results from PubChem BioAssay (NCATS).
Several values for one entry are separate records, joined by “and”; a condition that tells them apart may be missing. Equal values may be shown once. Records with an inconclusive call do not appear. Entries that show only a call come without a potency. Some compounds were tested as several samples or in several runs, with calls that do not always agree. Activity calls are given as the source filed them. The call rests on the fitted dose curve; in most records, active means well fitted curve in the direction sought with a large enough effect; inconclusive means small, poorly fitted or top-dose-only effect, or another doubt; inactive means no such curve, though single readings can be large; an effect the other way counts as inactive or inconclusive.

What was measured:
[1] = P-glycoprotein substrates identified in KB-3-1 adenocarcinoma cell line, qHTS therapeutic library screen (AID 1346986); further: nearly all actives have a fitted effect of over 60% in size;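 further: potency means the concentration at half of the fitted maximal effect; potency is for cytotoxicity meaning loss of cell viability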
How it was run: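 Viability read by CellTiter-Glo after 72 h compound exposure in dose-response of KB-3-1 and KB-8-5-11 (P-gp-high) cells. Hits needed AC50 < 10 uM, >50% maximum response and curve class -1.1 to -2.4. Cherry-picks retested ± tariquidar, including pcDNA/MDR-19 HEK-293 pair.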

[2] = P-glycoprotein substrates identified in KB-8-5-11 adenocarcinoma cell line, qHTS therapeutic library screen (AID 1346987); further: nearly all actives have a fitted effect of over 65% in size; further: potency means the concentration at half of the fitted maximal effect
How it was run: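 Luminescence from CellTiter-Glo, read 5 min after addition, quantified survival of KB-8-5-11 (P-gp-overexpressing) cells exposed to compounds for 72 h. AC50 was derived from concentration-response curves.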

[3] = NS1 protein of Zika virus - qHTS assay to identify small molecule inhibitors in human HEK 293 cells (AID 1347053); further: nearly all actives have a fitted effect of over 55% in size; further: potency means the concentration at half of the fitted maximal effect
How it was run: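 Compound-treated (1 h pre-infection) HEK 293 cells infected with ZIKV MR766, MOI = 0.5; after 24 h at 37 C, NS1 read by TR-FRET; data normalized to uninfected and infected controls.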

[4] = qHTS of pediatric cancer cell lines to identify multiple opportunities for drug repurposing: Primary screen for TC32 cells (AID 1347089); further: nearly all actives have a fitted effect of over 60% in size; further: potency means the concentration at half of the fitted maximal effect
How it was run: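 qHTS, TC32, 48 h drug treatment, CellTiter-Glo luminescence as a proxy for metabolically active cells; primary top concentration 46 µM (MIPE 11-pt, NPC 8-pt); confirmatory 11-pt.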

[5] = qHTS of pediatric cancer cell lines to identify multiple opportunities for drug repurposing: Primary screen for DAOY cells (AID 1347090); further: nearly all actives have a fitted effect of over 55% in size; further: potency means the concentration at half of the fitted maximal effect
How it was run: (§1)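 Cell viability, CellTiter-Glo luminescence; 500-1,000 cells/well, 8- or 11-point titration, 48 h compound exposure at 37 degrees C, 5% CO2. Controls: DMSO neutral, bortezomib 2.3 µM final as positive.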

[6] = qHTS of pediatric cancer cell lines to identify multiple opportunities for drug repurposing: Primary screen for SJ-GBM2 cells (AID 1347091); further: potency means the concentration at half of the fitted maximal effect
How it was run: as §1

[7] = qHTS of pediatric cancer cell lines to identify multiple opportunities for drug repurposing: Primary screen for A673 cells (AID 1347092); further: nearly all actives have a fitted effect of over 45% in size; further: potency means the concentration at half of the fitted maximal effect
How it was run: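 Luminescence from CellTiter-Glo, taken after 15 min at room temperature, served as the proxy for metabolically active cells following 48 h treatment. Both potency and efficacy were taken from curves fitted to the titration data.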

[8] = qHTS of pediatric cancer cell lines to identify multiple opportunities for drug repurposing: Primary screen for SK-N-MC cells (AID 1347093); further: potency means the concentration at half of the fitted maximal effect
How it was run: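 Metabolically active cells were quantified by ATP-dependent luminescence (CellTiter-Glo, 15 min at room temperature) following 48 h treatment. Cells had been plated at 500-1,000 per well and settled for 5 h beforehand.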

[9] = Identifying Small Molecule Inhibitors of Pancreatic Cancer Stem Cells (A278, Adherent) (AID 1259361); further: nearly all actives have a fitted effect of over 35% in size
How it was run: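 Adherent (2D) versus sphere (3D) formats; spheres generated 14 d in SCM beforehand. Compound transferred by pin tool after 4 h, 48 h incubation, CellTiter-Glo endpoint.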

[10] = qHTS of pediatric cancer cell lines to identify multiple opportunities for drug repurposing: Primary screen for NB-EBc1 cells (AID 1347095); further: potency means the concentration at half of the fitted maximal effect
How it was run: (§2)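 CRCs from 8- or 11-point titrations (lowest final 0.59 nM NPC, 0.78 nM MIPE). Cell viability: CellTiter-Glo after 48 h incubation, 15 min room-temperature development, luminescence imaging.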

[11] = qHTS of pediatric cancer cell lines to identify multiple opportunities for drug repurposing: Primary screen for BT-37 cells (AID 1347094); further: potency means the concentration at half of the fitted maximal effect
How it was run: as §2

Compound | Potency [1] | Potency [2] | Potency [3] | Potency [4] | Potency [5] | Potency [6] | Potency [7] | Potency [8] | IC50 (viability decrease) [9] | Potency [10] | Potency [11]
Cc1nc2cnc3ccc(C#Cc4cccnc4)cc3c2n1-c1ccc(C(C)(C)C#N)cc1 | inactive | 37.2 nM (active) and inactive | 935 nM (active) | 330 nM (active) | 118 nM (active) | 332 nM (active) | 9.3 nM (active) | 46.9 nM (active) | – | – | –
O=C(O)c1ccc2c(c1)nc(Nc1cccc(Cl)c1)c1ccncc12 | 5800 nM (active) | inactive and 14.6 µM (active) | – | inactive | 4690 nM (active) | 7430 nM (active) | 4690 nM (active) | 935 nM (active) | 16600 nM (active) | 2350 nM (active) | –
COC(=O)Nc1ccc(-c2nc(N3CCOCC3)c3cnn(C4CCN(Cc5cccnc5)CC4)c3n2)cc1 | 1030 nM (active) | 148 nM (active) and 920 nM (active) | 16600 nM (active) | – | 4690 nM (active) | 743 nM (active) | 4690 nM (active) | 46.9 nM (active) | – | 1180 nM (active) | –
Nc1nc(NCCNc2ncc(-n3ccnc3)c(-c3ccc(Cl)cc3Cl)n2)ccc1[N+](=O)[O-] | inactive | inactive | inactive | inactive | 14800 nM (active) | 4690 nM (active) | 9350 nM (active) | – | – | 13200 nM (active) | –
CCNC(=O)Nc1ccc2ncc(Nc3ccc(C)cc3)nc2n1 | inactive | inactive | inactive | – | 37.2 nM (active) | – | – | – | – | 18700 nM (active) | 24300 nM (active)
CN1CCN(c2cc(C(=O)Nc3ccc4c(c3)-c3c(c(C(N)=O)nn3-c3ccc(F)cc3)CC4)c(Cl)cn2)CC1 | 29100 nM (active) | 23.5 µM (active) | 26400 nM (active) | inactive | 11800 nM (active) | – | 2350 nM (active) | – | – | – | 24300 nM (active)
CC(C)(O)c1cc2nc(-c3cnc(N)nc3)nc(N3CCOCC3)c2s1 | 411 nM (active) | 105 nM (active) and 517 nM (active) | – | 466 nM (active) | 148 nM (active) | 235 nM (active) | 372 nM (active) | 11.8 nM (active) | – | 93.5 nM (active) | 769 nM (active)
CCn1nnc2c(N3CCOCC3)nc(-c3ccc(NC(=O)Nc4ccc(C(=O)N5CCN(C)CC5)cc4)cc3)nc21 | 58 nM (active) | – | – | 29.4 nM (active) | 235 nM (active) | 46.9 nM (active) | 93.5 nM (active) | – | – | – | 17.2 nM (active)
O=C(O)CCCc1c[nH]c2ccccc12 | inactive | inactive | inactive | – | inactive | inactive | inactive | inactive | – | 18700 nM (active) | –
Cc1ccc(CN2CCNCC2)cc1NC(=O)CNc1ccc(F)c(F)c1 | inactive | inactive | inactive | inactive | inactive | – | inactive | inactive | – | inactive | inactive
CC(O)C1C(=O)N2C(C(=O)O)=C(SC3CNC(C(=O)N(C)C)C3)C(C)C12 (stereo not drawn) | inactive | inactive | inactive | – | inactive | inactive | inactive | inactive | – | inactive | inactive
Cc1c(Cn2c(C)nc3c(C(=O)O)cc(N4CCOCC4)cc32)cccc1C(F)(F)F | inactive | inactive | inactive | inactive | 7430 nM (active) | inactive | – | 59 nM (active) | – | 14800 nM (active) | inactive
CC1(C)O[C@@H]2C[C@@H]3[C@H]4C[C@@H](F)C5=CC(=O)C=C[C@]5(C)[C@@]4(F)[C@@H](O)C[C@]3(C)[C@]2(C(=O)CO)O1 | inactive | inactive | inactive | inactive | – | – | – | 9350 nM (active) | – | inactive | inactive
O=C(c1cncc(Br)c1)N1CCC(N2CCCC2)CC1 | inactive | inactive | – | inactive | inactive | inactive | inactive | inactive | – | – | inactive
CN(C1CCc2c(c3ccccc3n2CC(=O)O)C1)S(=O)(=O)c1ccc(F)cc1 (stereo not drawn) | inactive | inactive | inactive | – | 5900 nM (active) | – | 935 nM (active) | 935 nM (active) | – | – | –
Cn1c(CNc2ccc(C(=N)N)cc2)nc2cc(C(=O)N(CCC(=O)O)c3ccccn3)ccc21 | inactive | inactive | inactive | – | inactive | inactive | – | – | – | inactive | inactive
CN1c2cc(O)c(N=NC(N)=O)cc2CC1S(=O)(=O)O (stereo not drawn) | inactive | inactive | inactive | inactive | inactive | inactive | inactive | – | – | inactive | inactive
